Laboratory results from PubChem BioAssay (NCATS).
Inconclusive results are not listed. Entries that show only a call come without a potency. Active and inactive are the calls of the source. The call rests on the fitted dose curve; in most records, active means well fitted cell-killing curve with a large enough effect; inconclusive means small, poorly fitted or top-dose-only effect; inactive means flat fitted curve, though single readings scatter.

assay: Quantitative highthroughput screen to assess conditional lethalithy of P12 Ichikawa cells grown in RPMI1640 with untreated serum (RPMI+s) (AID 1963881); conditions: ATP luminescence, 48 h; Potency: viability; series mostly up to 45.8 µM; further: nearly all actives have a fitted effect of over 35% in size
Excerpt: Assay Provider: Jason Cantor Ph.D.
Department of Biochemistry
University of Wisconsin-Madison, Madison, WI, USA
Chemical screening studies have identified drug sensitivities across hundreds of cancer cell lines but most putative therapeutics fail to translate. Discovery and development of drug candidates in models that more accurately reflect nutrient levels in human blood is a major challenge. Here we performed high-throughput screens in conventional versus Human Plasma-Like Medium (HPLM) to identify compounds that were "missed" when screening using the artificial culture condition. Sets of conditional anticancer compounds spanned phases of clinical development and included non-oncology drugs were assessed. […] We also traced conditional phenotypes for several chemotherapeutics to availability of HPLM-specific metabolites and confirmed others for compounds whose reported targets are encoded by nonessential genes. Our findings establish generalizable strategies for exploiting conditional lethality in HPLM to reveal therapeutic candidates and mechanisms of action in cancer cells.
Described herein are the results of each viability screens against three cell lines: NOMO1 (an acute myeloid leukemia cell line); P12-Ichikawa (a T-cell acute lymphoblastic leukemia); and SEM (a B-cell ALL). Each assay was screened using 3 different cell culture media: homemade human plasma-Like medium with 10% dialyzed fetal bovine serum (HPLM+ds); RPMI1640 with 10% untreated FBS and 5mM glucose (RPMI+s); and RPMI1640 with 10% dialyzed fetal bovine serum and 5 mM glucose (RPMI+ds).
PROTOCOL TABLE (as described by Inglese J, Shamu CE and Guy RK. 2007)
SEQUENCE No. (e.g., 1, 2, 3, etc.); […] (e.g., Cells, Incubation, Reagent, etc.); VALUE and DESCRIPTION.
1; Cells; 5 uL; white, solid bottom 1536-well Greiner assay plate.
2; Compounds; 23 nL; Kalypsis pin tool (Wako USA) equipped with a 1536-well pin head to transfer to the assay plates.
3; Incubation; 48 hours; 37C incubation.
4; Reagent; 3 uL; CellTiter Glo (Promega).
5; Incubation; 5 min, room temperature
6; Detection; Luminescence, Viewlux PerkinElmer.
NOTES (numbers refer to Sequence numbers above)
1. Briefly, 5 ul of cell reagent was dispensed using a Multidrop Combi Dispenser. The NOMO1 and SEM cells were plated at 500 cells/well and the P12-Ichikawa line at 1000 cells/well.
2. After seeding the cells, 23 nL of MIPE 4.1 library compounds (in DMSO) were added to each plate using a Kalypsys 1536 Pintool dispenser. Bortezomib at final concentration of […] and DMSO were added to each plate as positive and negative controls respectively. For each screen, MIPE 4.1 compounds were added over an eleven-point concentration range […] in 3-fold dilutions.
3. Each plate was covered with a stainless steel gasketed lid to prevent evaporation and incubated for 48 hour at 37C, 95% relative humidity, and 5% CO2.
4-5. Three microliter CellTilter-GloTM luminescent substrate mix (Promega) reagent was added to the assay plate and incubated at room temperature for 5 min.
6. The luminescence signal was measured using a ViewLux (PerkinElmer) multiplate reader with a 2 second exposure time per plate. Data for each compound were normalized as percent viability such that measurements for DMSO and the empty well controls in each plate were defined as 100% and 0%, respectively.
Potency means the concentration at half of the fitted maximal effect.

| Structure (SMILES) | Potency |
| --- | --- |
| CCn1cc(C(=O)O)c(=O)c2cc(F)c(N3CCNC(C)C3)c(F)c21 (stereo not given) | inactive |
| O=C1CCCC(=O)C1C(=O)c1ccc(C(F)(F)F)cc1[N+](=O)[O-] | inactive |
| Cc1nc(-c2ccc(OCC(C)C)c(C#N)c2)sc1C(=O)O | inactive |
| Cn1cc(CNCC2CCN(c3ncc(C(=O)NO)cn3)CC2)c2ccccc21 | 0.235 µM (active) |
| COc1cc2ncnc(Nc3cc(Br)c(O)c(Br)c3)c2cc1OC | inactive |
| COc1cc([C@@H]2c3cc4c(cc3[C@H](O)[C@H]3COC(=O)[C@@H]23)OCO4)cc(OC)c1OC | 0.372 µM (active) |
| CCNC(=O)[C@H]1O[C@@H](n2cnc3c(N)nc(NCCc4ccc(CCC(=O)O)cc4)nc32)[C@H](O)[C@H]1O | inactive |
| O=C(O)c1cccnc1Nc1cccc(C(F)(F)F)c1 | inactive |
| C[C@H]1Oc2cc(cnc2N)-c2c(nn(C)c2C#N)CN(C)C(=O)c2ccc(F)cc21 | inactive |
| CCOc1cc2ncc(C#N)c(Nc3ccc(F)c(Cl)c3)c2cc1NC(=O)C=CCN(C)C | 5.26 µM (active) |
| CN[C@@H](C)[C@H]1[C@H](O)C[C@@]2(C)[C@@H]3CC[C@H]4C(C)(C)[C@@H](NC)CC[C@@]45C[C@@]35CC[C@]12C | inactive |
| Cc1c(-c2cccc3c(CCCOc4cccc5ccccc45)c(C(=O)O)n(Cc4cccnc4)c23)c(COc2ccc(N3CCN([S+](=O)([O-])N(C)C)CC3)cc2)nn1C | inactive |
| CC(C)(S)[C@@H](N)C(=O)O | inactive |
| COC[C@@H](c1ccc(C(F)(F)F)cc1)N1CCN(C2(C)CCN(C(=O)c3c(C)ncnc3C)CC2)C[C@H]1C | inactive |
| CC[C@H]1OC(=O)[C@H](C)[C@@H](O[C@H]2C[C@@](C)(OC)[C@@H](O)[C@H](C)O2)[C@H](C)[C@@H](O[C@@H]2O[C@H](C)C[C@H](N(C)C)[C@@H]2O)[C@](C)(OC)C[C@@H](C)C(=O)[C@H](C)[C@@H](O)[C@]1(C)O | inactive |
| COCCOc1nc(-c2ccc(Cl)c(Cl)c2)n(-c2ccc(NC(=O)CCl)cc2)n1 | inactive |
| Clc1cccc(-n2nnnc2NCc2ccccc2Oc2ccccn2)c1Cl | inactive |
| O=C1c2ccccc2-c2n[nH]c3cccc1c23 | 16.6 µM (active) |
| C[C@@H](CN1CC(=O)NC(=O)C1)N1CC(=O)NC(=O)C1 | 0.833 µM (active) |
| CC=C1NC(=O)[C@H]2CSSCCC=C[C@H](CC(=O)N[C@H](C(C)C)C(=O)N2)OC(=O)[C@H](C(C)C)NC1=O | 0.0372 µM (active) |

| Structure (SMILES) | Potency |
| --- | --- |
| COc1cc2ncnc(-n3nc(-c4ccccn4)nc3N)c2cc1OC | 26.4 µM (active) |
| CC1(C)SCCN(S(=O)(=O)c2ccc(OCC#CCO)cc2)[C@@H]1C(=O)NO | inactive |
| O=c1c(O)c(-c2cc(O)c(O)c(O)c2)oc2cc(O)cc(O)c12 | inactive |
| COc1ccccc1OCCNCC(O)COc1cccc2[nH]c3ccccc3c12 (stereo not given) | inactive |
| Cc1coc2c1C(=O)C(=O)c1c-2ccc2c(C)cccc12 | inactive |
| Cc1c(-c2ccnn2C)cc(C(=O)NCc2ccc(S(C)(=O)=O)cn2)c(=O)n1-c1cccc(C(F)(F)F)c1 | inactive |
| COc1cc2ncn(-c3cc(OCc4ccccc4S(C)(=O)=O)c(C#N)s3)c2cc1OC | inactive |
| COc1cccc2c1C(=O)c1c(O)c3c(c(O)c1C2=O)C[C@@](O)(C(=O)CO)C[C@@H]3O[C@H]1C[C@H](N)[C@H](OC2CCCCO2)[C@H](C)O1 (stereo not given in full) | inactive |
| CN1CCN(c2c(F)cc3c(=O)c(C(=O)O)cn4c3c2OCN4C)CC1 | inactive |
| CCCCCN(CCC12CC3CC(CC(C3)C1)C2)C(=O)NCCCc1ccncc1 | inactive |
| CCOC1OC(=O)C[C@H]1NC(=O)[C@@H]1CCCN1C(=O)[C@@H](NC(=O)c1ccc(N)c(Cl)c1)C(C)(C)C (stereo not given in full) | 1.87 µM (active) |
| Cn1cc(C=C2C(=O)Nc3cccnc32)c2ccccc21 | 23.5 µM (active) |
| O=C(NCC1CN(c2ccc(N3CCOCC3=O)cc2)C(=O)O1)c1ccc(Cl)s1 (stereo not given) | 2.96 µM (active) |
| CC(=O)NCCC(=O)N[C@@H](CCC(N)=O)C(=O)N[C@@H](CO)C(=O)N[C@@H](CCC(N)=O)C(=O)N[C@@H](CCC(N)=O)C(=O)N[C@H](C(=O)N[C@@H](Cc1ccccc1)C(=O)N[C@]1(C)CCCCCCC=CCCC[C@@](C)(C(=O)N[C@@H](CCC(N)=O)C(=O)N[C@@H](CC(N)=O)C(N)=O)NC(=O)[C@H](CC(C)C)NC(=O)[C@H](CC(C)C)NC(=O)[C@@H](CCCNC(=N)N)NC(=O)[C@H](Cc2c[nH]c3ccccc23)NC(=O)[C@H](CC(C)C)NC(=O)[C@H](CC(N)=O)NC1=O)[C@H](C)O | inactive |
| CC1=C(C(=O)O)N2C(=O)[C@@H](NC(=O)[C@H](N)C3=CCC=CC3)[C@H]2SC1 | inactive |
| CC(C)C[C@H](NC(=O)[C@@H](NC(=O)c1cccc(-c2ccccc2)n1)[C@@H](C)O)B(O)O | 0.0372 µM (active) |
| C=CCc1ccc(O)c(-c2ccc(O)c(CC=C)c2)c1 | 1.05 µM (active) |
| CC[C@@H]1C=C(C)C[C@H](C)C[C@H](OC)[C@H]2O[C@@](O)(C(=O)C(=O)N3CCCC[C@@H]3C(=O)O[C@H](C(C)=C[C@@H]3CC[C@H](Cl)[C@H](OC)C3)[C@H](C)[C@@H](O)CC1=O)[C@H](C)C[C@H]2OC | inactive |
| CCC(C)N(C)C(=O)c1cc2ccccc2c(-c2ccccc2Cl)n1 (stereo not given) | inactive |
| CN(NC(=O)CC(=O)NN(C)C(=S)c1ccccc1)C(=S)c1ccccc1 | 0.0741 µM (active) |
